Shown are actives, neighbours in structure and some others; about 5.4% of the full set was active somewhere.
Mdm2-MdmX inh: inhibitors of human Mdm2-MdmX association, primary screen, cell-based, luminescence, split luciferase, SaOS-2, uHTS | inhibition, % at 8 µM | Protein Mdm4 (Homo sapiens) + E3 ubiquitin-protein ligase Mdm2 (Homo sapiens), … | hit rate 3% among 330,000 | SaOS-2 split-luciferase Mdm2/MdmX complementation;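 active means inhibition of at least 50% at 8 µM in the primary screen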
Target sequence (O15151 whole entry, looked up): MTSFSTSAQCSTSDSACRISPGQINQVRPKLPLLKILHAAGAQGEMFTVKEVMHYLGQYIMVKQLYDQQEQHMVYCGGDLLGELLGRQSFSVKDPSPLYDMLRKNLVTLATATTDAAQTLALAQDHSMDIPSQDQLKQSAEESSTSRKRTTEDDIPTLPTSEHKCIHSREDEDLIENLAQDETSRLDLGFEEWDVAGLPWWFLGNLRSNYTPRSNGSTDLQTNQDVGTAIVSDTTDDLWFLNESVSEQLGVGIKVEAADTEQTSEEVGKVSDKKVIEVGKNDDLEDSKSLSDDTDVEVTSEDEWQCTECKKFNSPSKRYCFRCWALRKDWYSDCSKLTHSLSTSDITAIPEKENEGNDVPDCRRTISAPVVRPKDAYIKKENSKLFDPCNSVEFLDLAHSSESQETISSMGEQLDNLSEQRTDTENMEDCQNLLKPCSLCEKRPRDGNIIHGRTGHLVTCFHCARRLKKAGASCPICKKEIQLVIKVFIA
Target sequence (Q00987 whole entry, looked up): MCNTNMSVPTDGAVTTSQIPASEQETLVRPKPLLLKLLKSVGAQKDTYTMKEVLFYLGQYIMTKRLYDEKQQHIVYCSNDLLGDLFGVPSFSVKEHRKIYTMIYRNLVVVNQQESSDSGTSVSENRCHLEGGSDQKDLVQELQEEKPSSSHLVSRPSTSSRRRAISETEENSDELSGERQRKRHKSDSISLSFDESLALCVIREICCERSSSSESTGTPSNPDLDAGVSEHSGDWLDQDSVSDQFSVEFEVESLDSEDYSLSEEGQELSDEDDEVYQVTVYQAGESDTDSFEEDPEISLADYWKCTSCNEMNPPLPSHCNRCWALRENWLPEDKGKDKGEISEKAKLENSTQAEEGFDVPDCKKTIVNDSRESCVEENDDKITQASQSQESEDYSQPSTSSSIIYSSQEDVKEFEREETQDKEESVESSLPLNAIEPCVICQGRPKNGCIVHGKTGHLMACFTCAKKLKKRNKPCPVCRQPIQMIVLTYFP
MPTP block: mitochondrial permeability transition pore inhibitors, primary screen, biochemical, isolated mouse mitochondria, absorbance; inhibition, % at 10 µM; hit rate 1.4% among 360,000; Ca2+ swelling absorbance, 30 min;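 active means inhibition of 50% or more, scaled per plate between neutral and stimulator controls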;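 further: 0% = DMSO wells given calcium and 100% = 1 mM EGTA wells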
Calb FLC: C. albicans growth inhibition with fluconazole, primary screen, CaCi-2 strain, Alamar Blue fluorescence; C. albicans CaCi-2 (fluconazole-resistant clinical isolate) + fluconazole, 48 h; growth inhibition, % (test concentration not listed); hit rate 0.57% among 300,000; AID 1979, 2009;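 active means growth inhibition above about 58% in most replicates, limit read from the data, passing the limit was not always enough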;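 further: all wells also contain fluconazole at 8 µg/ml as a sub-toxic cotreatment; 0% = median of DMSO wells and 100% = median of geldanamycin control wells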
CSC inhib: cancer stem cell viability inhibitors, primary screen, luminescence. cancer stem cell-like cells viability. inhibition, % at 7.5 µM. hit rate 1.1% among 300,000; in the data active means inhibition above about 75%; tested in HMLE shEcad cells
SKKanGAS inh: S. pyogenes SKKanGAS growth inhibitors in kanamycin, primary screen, streptokinase expression inhibitor project, SKKanGAS strain, BacTiter-Glo luminescence; AID 1662, 2009; inhibition, % at 7.5 µM; hit rate 1.3% among 300,000; 6 h;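 active means mean replicate score, as percent of positive control median, at least 50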;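 further: strain carries kanamycin resistance gene driven by streptokinase promoter and grows in 40 µg/ml kanamycin; loss of luminescence reflects streptokinase promoter inhibition or plain growth inhibition; 0% = median of DMSO wells and 100% = positive control at its reference dose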
Beta apoptosis: inhibitors of cytokine-induced beta cell apoptosis, primary screen, luminescence | INS-1E cytokine-induced death, ATP luminescence, 48 h; percent of positive-control rescue, neutral wells zero | hit rate 0.8% among 300,000 | protection from apoptosis, % (no concentration beside the values);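 active means Every replicate reaches about 75%, or at least half do and their mean reaches it too, limit read from the data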;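 further: 0% = cytokine-treated negative control wells and 100% = positive control rescue; higher means more ATP so stronger rescue from cytokine killing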
Mdm2 MdmX conf: Mdm2-MdmX complex disruptors, retested hits, confirmation, luminescence, single concentration; shares compounds with Mdm2-MdmX inh; Mdm2-MdmX binding, luminescent assay; inhibition, % at 8 µM; hit rate 55% among 10,000; AID 489028, 2010; in the data active means inhibition above about 40%
Full FLuc ctr: full-length luciferase signal inhibition, confirmation, counter-screen for Mdm2/MdmX interaction inhibitor project, cell-based, single concentration, SaOS-2; shares compounds with Mdm2-MdmX inh; SaOS-2 full-length luciferase counterscreen, luminescence; inhibition, % at 8 µM; hit rate 77% among 6,200;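 active means mean inhibition at 8 µM reaching about 37%, which flags the compound as non-specific, limit read from the data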;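 further: p53-null SaOS-2 cells with luciferase driven by a doxycycline-inducible promoter; compound on cells about two nights before reading with doxycycline added after day one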
The depositor's hits bear a star; ? = inconclusive; · = no result shown.

SMILES	Mdm2-MdmX inh	MPTP block	Calb FLC	CSC inhib	SKKanGAS inh	Beta apoptosis	Mdm2 MdmX conf	Full FLuc ctr
Cc1ccc(Sc2nnc(Cc3ccccc3)c3ccccc23)cc1	53*	2	-7	31	17	-6	24	·
CCn1c(=O)c2sccc2n(Cc2cc(C(=O)OC)ccc2OC)c1=O	51*	0	2	-14	-2	0	8	·
O=C(CCC1COc2ccccc2O1)Nc1ccc(Cl)cn1 (configuration not stated)	67*	0	·	61	·	-8	45*	84*
CN(C)S(=O)(=O)n1cnc(C(CCO)c2ncn(S(=O)(=O)N(C)C)c2CCCO)c1 (configuration not stated)	-5	1	·	2	·	-6	·	·
CCCOC(=O)Nc1nnc(CCC)s1	-16	-2	-1	0	0	-7	·	·
O=[N+]([O-])c1ccc(Nc2nc(N/N=C/c3cccc(F)c3)nc(N3CCCC3)n2)cc1	43	5	-3	-2	30	24	·	·
CCCCc1ccc(NC(=O)CSc2nc(=O)n(CCN(CC)CC)c3c2CCC3)cc1	59*	-1	3	80*	3	8	36	62*
CCOC(=O)C1=C(C)NC(C)=C(C(=O)OCC)C1c1cccc([N+](=O)[O-])c1	·	3	·	·	·	·	·	·
CCCCN(C)CCCNC(=O)Cn1cc2c(n1)-c1c(oc(C(=O)N3CCCC3)c1C)CC2	·	-1	·	·	·	·	·	·
O=C(Nc1ccc(NC(=O)c2ccc(Cl)c(S(=O)(=O)N3CCOCC3)c2)cc1)c1ccccc1	58*	1	-3	-10	8	-6	45*	48*
Cc1ccc(N(NC(=O)C(O)(c2ccccc2)c2ccccc2)C(=O)CCl)cc1	100*	2	-15	21	6	-9	97*	56*
CCN(C[C@H]1N[C@@](CC)(C(=O)OC)[C@H]2C(=O)N(C)C(=O)[C@@H]12)S(=O)(=O)c1ccc(OC)cc1	4	4	·	·	·	-10	·	·
Cc1ccc(O)c(C(=O)c2cnc3c(c2)CN(C)C(=O)N3)c1	63*	-2	-14	21	-8	-11	49*	56*
COc1ccc(-c2cc3ccccc3oc2=O)cc1NC(=S)NC(=O)c1ccc2c(c1)OCCO2	88*	0	9	·	7	47	-35	·
Cn1ccnc1/C(=N\NC(=O)c1ccccc1)c1cccc([N+](=O)[O-])c1	2	-4	?	-6	4	0	·	·
Cc1cccc(NC(=O)c2cc(NC(=O)C3CCCCC3C(=O)O)ccc2N2CCCCC2)c1 (configuration not stated)	-17	1	·	5	·	·	·	·
O=C(NCCC1=CCCCC1)c1c(O)nc2sccn2c1=O	80*	-1	4	10	31	-3	57*	68*
CCOC(=O)N1CCC(NC(=O)c2ccc3c(=O)n4c(nc3c2)CCCC4)CC1	28	0	-10	-10	-6	·	·	·
CCOC(=O)c1cc(-c2ccccc2C)nn1CC1CC(c2cccnc2)=NO1 (configuration not stated)	7	-1	·	·	·	-7	·	·

From PubChem BioAssay
